# Publication PMC5540273 (PLoS ONE, 2017)
# System: FGR
# Settings: concentration: 1 μM,replicates: in singlicate; n = 1
# 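Further: KINOMEscan kinase panel screen.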
row,Structure (SMILES),%Inh [%]
1,COc1ccc(Nc2nccc(N3CCC(NC(=O)c4cccc(C#N)c4)C3)n2)cc1 (centres unmarked) [GSK1379730],0
2,C[C@@H](Oc1cc(-n2cnc3cc(-c4cnn(C)c4)ccc32)sc1C(N)=O)c1ccccc1Cl [GSK580432],72
3,O=C(Nc1n[nH]c2cc(-c3ccco3)ccc12)C1CC1 [SB-737447],0
4,COC(=O)Nc1nc2cc(Oc3ccc(NC(=O)Nc4cc(C(F)(F)F)ccc4Cl)cc3)ccc2[nH]1.Cl [GW697465],13
5,Cc1cccc2c(-c3ccncc3)c(-c3ccc(F)cc3)nn12.Cl [GW461487],2
6,O=c1[nH]cc(-c2ccc(O)cc2)c2sc(-c3ccncc3)cc12 [GSK1033723],21
7,COc1cccc(CNC(=O)NC2CCN(c3ccnc(Nc4cc(OC)c(OC)c(OC)c4)n3)C2)c1 (centres unmarked) [GSK1379765],18
8,COc1cccc(OC)c1C(=O)Nc1cccc(-c2nn3ccccc3c2-c2ccnc(Nc3cccc(F)c3)n2)c1 [GSK361065],23
9,CC(=O)Nc1nc2cnc(Nc3cc(NC(=O)c4cccc(CC(C)(C)C#N)c4)ccc3C)nc2s1,24
10,CC(C)S(=O)(=O)N1CCN(Cc2ccc3c(c2)nc(NC(=O)c2ccsc2)n3C[C@H](O)c2ccccc2)CC1 [GW635815],74
11,Cc1ccc(Nc2ccnc(Nc3ccc4c(c3)CS(=O)(=O)C4)n2)cc1O.Cl [GW579362],97
12,Cc1nnc(-c2ccc3occ(-c4ccc(S(C)=O)cc4)c3n2)o1 (centres unmarked),25
13,O=C(Nc1cccc(C(F)(F)F)c1)c1cccc(Oc2ccc3nccn3n2)c1,0
14,CCCC(=O)Nc1n[nH]c2ncccc12 [SB-601436],30
15,C[C@@H]1CNc2c(sc3ccc4nc(-c5ccc(O)cc5)ccc4c23)C(=O)N1,0
16,COC(=O)c1cccc(NC(=O)NC2CCN(c3ccnc(NCc4ccc(F)cc4)n3)CC2)c1 [GSK1379860],11
17,CC(=O)Nc1ccc(-c2cc3ncnc(SCC(=O)O)c3s2)cc1,21
18,NC(=O)c1ccc(-c2cc3ncnc(SCC(=O)O)c3s2)cc1,14
19,C[C@@H]1CCN(C(=O)N2CCCC2)C[C@@H]1N(C)c1ncnc2[nH]ccc12,29

row,Structure (SMILES),%Inh [%]
1,CCn1c(-c2nonc2N)nc2cncc(Br)c21 [SB-738004],17
2,Cc1ccc(CC(=O)N2CCc3cc(-c4cn(C)c5ncnc(N)c45)ccc32)cc1 [GSK2634758],37
3,Nc1nccc(-c2ccc3c(N)n[nH]c3c2)n1 [GSK1034945],15
4,COc1cccc(C2=C(Nc3cccc(Cl)c3)C(=O)NC2=O)c1 [SB-341556],5
5,Cc1n[nH]c2cc(Nc3ccnc(Nc4cccc(CN5CCOCC5)c4)n3)ccc12 [GW682569],49
6,Cl.Cl.NC[C@H](CC1CCCCC1)NC(=O)c1ccc(-c2ccnc3[nH]ccc23)s1 [GSK1581428],25
7,COc1cc2c(Nc3ccc(NC(=O)c4ccccc4)cc3)ncnc2cc1OCCCN1CCOCC1 [GSK301329],35
8,C[C@@H](Oc1cc(-n2cnc3ccc(-c4ccncc4)cc32)sc1C(N)=O)c1ccccc1Cl [GSK483724],27
9,NC(=O)Nc1sc(-c2ccc(F)cc2)cc1C(N)=O [GW789449],45
10,CN(c1ccc2c(c1)nc(NCc1ccc(F)cc1)n2C)c1ccnc(Nc2ccc(CS(C)(=O)=O)cc2)n1.Cl [GW813244],28
11,c1ccc(Oc2ccc(Nc3ccnc4ccc(-c5ccccn5)cc34)cc2)cc1 [GW407034],69
12,CS(=O)c1ccc(-c2coc3ccc(-c4n[nH]c(=O)o4)cc23)cc1 (centres unmarked),0
13,CCN1CCN(CCCC(=O)Nc2n[nH]c3nc(-c4ccc(O)cc4)c(Br)cc23)CC1 [SB-731579],0
14,CC(=O)c1c(-c2ccncc2)[nH]c(-c2ccncc2)c1C [GW493036],27
15,CSc1nccc(-c2c(-c3ccc(F)cc3)ncn2CCCN2CCOCC2)n1.Cl [SB-217146],0
16,CN1CCN(CCNc2nc3cc(Oc4ccc(NC(=O)Nc5cc(C(F)(F)F)ccc5F)cc4)ccc3[nH]2)CC1.Cl.Cl [GW768504],0
17,C[C@@H](Oc1cc(-n2cnc3cc(-c4ccncc4)ccc32)sc1C(N)=O)c1ccccc1Cl [GSK479719],40
18,O=C(Nc1cccc(Oc2ccc3nccn3n2)c1)Nc1cccc(C(F)(F)F)c1,18

# System: FLT1
# Settings: concentration: 1 μM,replicates: in singlicate; n = 1
row,Structure (SMILES),%Inh [%]
1,COc1ccc(Nc2nccc(N3CCC(NC(=O)c4cccc(C#N)c4)C3)n2)cc1 (centres unmarked) [GSK1379730],24
2,C[C@@H](Oc1cc(-n2cnc3cc(-c4cnn(C)c4)ccc32)sc1C(N)=O)c1ccccc1Cl [GSK580432],87
3,O=C(Nc1n[nH]c2cc(-c3ccco3)ccc12)C1CC1 [SB-737447],0
4,COC(=O)Nc1nc2cc(Oc3ccc(NC(=O)Nc4cc(C(F)(F)F)ccc4Cl)cc3)ccc2[nH]1.Cl [GW697465],98.8
5,Cc1cccc2c(-c3ccncc3)c(-c3ccc(F)cc3)nn12.Cl [GW461487],8
6,O=c1[nH]cc(-c2ccc(O)cc2)c2sc(-c3ccncc3)cc12 [GSK1033723],9
7,COc1cccc(CNC(=O)NC2CCN(c3ccnc(Nc4cc(OC)c(OC)c(OC)c4)n3)C2)c1 (centres unmarked) [GSK1379765],26
8,COc1cccc(OC)c1C(=O)Nc1cccc(-c2nn3ccccc3c2-c2ccnc(Nc3cccc(F)c3)n2)c1 [GSK361065],32
9,CC(=O)Nc1nc2cnc(Nc3cc(NC(=O)c4cccc(CC(C)(C)C#N)c4)ccc3C)nc2s1,3
10,CC(C)S(=O)(=O)N1CCN(Cc2ccc3c(c2)nc(NC(=O)c2ccsc2)n3C[C@H](O)c2ccccc2)CC1 [GW635815],71
11,Cc1ccc(Nc2ccnc(Nc3ccc4c(c3)CS(=O)(=O)C4)n2)cc1O.Cl [GW579362],99.6
12,Cc1nnc(-c2ccc3occ(-c4ccc(S(C)=O)cc4)c3n2)o1 (centres unmarked),0
13,O=C(Nc1cccc(C(F)(F)F)c1)c1cccc(Oc2ccc3nccn3n2)c1,97.4
14,CCCC(=O)Nc1n[nH]c2ncccc12 [SB-601436],0
15,C[C@@H]1CNc2c(sc3ccc4nc(-c5ccc(O)cc5)ccc4c23)C(=O)N1,6
16,COC(=O)c1cccc(NC(=O)NC2CCN(c3ccnc(NCc4ccc(F)cc4)n3)CC2)c1 [GSK1379860],42
17,CC(=O)Nc1ccc(-c2cc3ncnc(SCC(=O)O)c3s2)cc1,5
18,NC(=O)c1ccc(-c2cc3ncnc(SCC(=O)O)c3s2)cc1,4
19,C[C@@H]1CCN(C(=O)N2CCCC2)C[C@@H]1N(C)c1ncnc2[nH]ccc12,21

row,Structure (SMILES),%Inh [%]
1,CCn1c(-c2nonc2N)nc2cncc(Br)c21 [SB-738004],21
2,Cc1ccc(CC(=O)N2CCc3cc(-c4cn(C)c5ncnc(N)c45)ccc32)cc1 [GSK2634758],32
3,Nc1nccc(-c2ccc3c(N)n[nH]c3c2)n1 [GSK1034945],6
4,COc1cccc(C2=C(Nc3cccc(Cl)c3)C(=O)NC2=O)c1 [SB-341556],13
5,Cc1n[nH]c2cc(Nc3ccnc(Nc4cccc(CN5CCOCC5)c4)n3)ccc12 [GW682569],70
6,Cl.Cl.NC[C@H](CC1CCCCC1)NC(=O)c1ccc(-c2ccnc3[nH]ccc23)s1 [GSK1581428],42
7,COc1cc2c(Nc3ccc(NC(=O)c4ccccc4)cc3)ncnc2cc1OCCCN1CCOCC1 [GSK301329],26
8,C[C@@H](Oc1cc(-n2cnc3ccc(-c4ccncc4)cc32)sc1C(N)=O)c1ccccc1Cl [GSK483724],35
9,NC(=O)Nc1sc(-c2ccc(F)cc2)cc1C(N)=O [GW789449],28
10,CN(c1ccc2c(c1)nc(NCc1ccc(F)cc1)n2C)c1ccnc(Nc2ccc(CS(C)(=O)=O)cc2)n1.Cl [GW813244],98.9
11,c1ccc(Oc2ccc(Nc3ccnc4ccc(-c5ccccn5)cc34)cc2)cc1 [GW407034],14
12,CS(=O)c1ccc(-c2coc3ccc(-c4n[nH]c(=O)o4)cc23)cc1 (centres unmarked),19
13,CCN1CCN(CCCC(=O)Nc2n[nH]c3nc(-c4ccc(O)cc4)c(Br)cc23)CC1 [SB-731579],0
14,CC(=O)c1c(-c2ccncc2)[nH]c(-c2ccncc2)c1C [GW493036],10
15,CSc1nccc(-c2c(-c3ccc(F)cc3)ncn2CCCN2CCOCC2)n1.Cl [SB-217146],0
16,CN1CCN(CCNc2nc3cc(Oc4ccc(NC(=O)Nc5cc(C(F)(F)F)ccc5F)cc4)ccc3[nH]2)CC1.Cl.Cl [GW768504],90.7
17,C[C@@H](Oc1cc(-n2cnc3cc(-c4ccncc4)ccc32)sc1C(N)=O)c1ccccc1Cl [GSK479719],54
18,O=C(Nc1cccc(Oc2ccc3nccn3n2)c1)Nc1cccc(C(F)(F)F)c1,93.2
